Molecular target: PUM1 PUF domain R1-KVV (Homo sapiens, UniProt Q14671 828-1176, S863K;R864V;Q867V)
Experiment: yeast three-hybrid, YBZ-1, SC-Leu-His + 0.5 mM 3-AT, 4 days
Settings: tags: N-Gal4 AD-HA kept; label: inside an RPR1-promoter hybrid RNA with tandem MS2 sites; ssRNA
Method in brief: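 Repeat regions from input (SC-Leu) and selection (SC-Leu-His + 0.5 mM 3-AT) plates were PCR-amplified and Illumina-sequenced after four days of growth. The cells were strain YBZ-1 with a LexA–MS2 coat fusion and a HIS3 reporter, co-expressing Pumilio-1 PUF domain libraries and matching RNA elements from a centromeric plasmid. The interaction score is the log change in variant frequency from input to selection, taken in log2 with a pseudocount of 1 for absent variants.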

PUM1 PUF domain R1-KVV, sequence (Q14671 828-1176 S863K/R864V/Q867V): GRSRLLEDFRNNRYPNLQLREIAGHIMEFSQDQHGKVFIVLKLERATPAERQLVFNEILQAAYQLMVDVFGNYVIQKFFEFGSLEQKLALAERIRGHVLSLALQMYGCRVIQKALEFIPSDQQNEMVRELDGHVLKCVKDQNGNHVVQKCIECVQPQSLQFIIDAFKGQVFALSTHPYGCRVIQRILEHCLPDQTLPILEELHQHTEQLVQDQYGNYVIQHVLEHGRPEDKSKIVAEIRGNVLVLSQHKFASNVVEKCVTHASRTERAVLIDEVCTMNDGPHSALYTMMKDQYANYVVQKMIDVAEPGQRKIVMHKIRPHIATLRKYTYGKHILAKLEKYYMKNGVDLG

| Sequence | binding signal |
| --- | --- |
| GGCUAGAACUAGUGGAUCCCCCGGCGCCCGGCGGCUCGAGCCCGGGUAAGUGUAAAUUGUCUGCAUGCCGCCGGGCGCCAUGCCUGCAGGUCGACUCUAGAAAACAUG | 5.82 log2 enrichment (interaction score) |
| GGCUAGAACUAGUGGAUCCCCCGGCGCCCGGCGGCUCGAGCCCGGGUAAGUGUAAAUGGUCUGCAUGCCGCCGGGCGCCAUGCCUGCAGGUCGACUCUAGAAAACAUG | 1.3 log2 enrichment (interaction score) |
| GGCUAGAACUAGUGGAUCCCCCGGCGCCCGGCGGCUCGAGCCCGGGUAAGUGUAAAUCGUCUGCAUGCCGCCGGGCGCCAUGCCUGCAGGUCGACUCUAGAAAACAUG | 5.35 log2 enrichment (interaction score) |
